According to PubChem BioAssay (NCI):
Several values for one entry are separate records, joined by “and”; a condition that tells them apart may be missing. Identical values can stand only once. About 83,000 compounds went through this panel and 20% of them were active in at least one assay; those are over-represented in the sample as a whole.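 A percent growth of 40 corresponds to 60% growth inhibition; 0 means no net growth; -100 means all cells died. Active threshold: below 10.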 Activity calls are given as the source filed them.

Legend:
Experiment in all cases: NCI-60 one-dose screen, 48 h (100 = growth as untreated, 0 = no growth, -100 = all killed)
Details in all cases: 10 µM unless noted
NCI-H23 lung = test system: NCI-H23 lung
NCI-H226 lung = test system: NCI-H226 lung
NCI-H322M lung = test system: NCI-H322M lung
HOP-62 NSCLC = test system: HOP-62 NSCLC
NCI-H460 lung = test system: NCI-H460 lung
NCI-H522 lung = test system: NCI-H522 lung
A549/ATCC NSCLC = test system: A549/ATCC NSCLC
786-0 renal = test system: 786-0 renal
COLO 205 colon = test system: COLO 205 colon
HOP-92 NSCLC = test system: HOP-92 NSCLC

Measured: growth

OB(O)c1ccsc1-c1nc2ccc3[nH]ncc3c2c2c1CCCC2
inactive: NCI-H23 lung 51.6% | NCI-H226 lung 72% | NCI-H322M lung 49.9% | HOP-62 NSCLC 52.2% | NCI-H460 lung 38.9% | NCI-H522 lung 32.2% | A549/ATCC NSCLC 46.7% | 786-0 renal 48.6% | COLO 205 colon 41.2%

N=C(N)SCc1c2ccccc2c(CSC(=N)N)c2ccccc12
inactive: NCI-H23 lung 54.4% | NCI-H226 lung 71.2% | NCI-H322M lung 103% | NCI-H460 lung 34.4% | HOP-92 NSCLC 32.2% | NCI-H522 lung 31.2% | A549/ATCC NSCLC 65.9% | 786-0 renal 47.7% | COLO 205 colon 66.1%

CC(=O)OC[C@]12CCC(C)(C)C=C1[C@H]1CC[C@@H]3[C@@]4(C)CCCNC(C)(C)[C@@H]4CC[C@@]3(C)[C@]1(C)CC2
active: COLO 205 colon 1.01%
inactive: NCI-H23 lung 65% | NCI-H226 lung 77.9% | NCI-H322M lung 98.9% | NCI-H460 lung 49.4% | HOP-92 NSCLC 83% | NCI-H522 lung 39.4% | A549/ATCC NSCLC 83% | 786-0 renal 82.2%

Cc1cc(N2CCCCC2)nc(NCc2cc(Nc3ccnc4cc(Cl)ccc34)ccc2F)n1
active: NCI-H322M lung -12.7% | NCI-H460 lung -22.7% | HOP-92 NSCLC -21.9% | NCI-H522 lung -57.9% | A549/ATCC NSCLC 2.71% | 786-0 renal -80.1% | COLO 205 colon -72.7%
inactive: NCI-H23 lung 22.3% | NCI-H226 lung 68.2%

COc1ccc(-c2ccccc2)cc1-c1c(Nc2cc(Cl)cc(Cl)c2O)c(=O)c1=O
inactive: NCI-H226 lung 19.3% | NCI-H322M lung 11.3% | 786-0 renal 17.3% | COLO 205 colon 48.1%
active: NCI-H23 lung 2.65% | NCI-H460 lung 7.61% | HOP-92 NSCLC -24.5% | NCI-H522 lung -19.6% | A549/ATCC NSCLC 8.72%

CCOC(=O)C(=CCC(C)C)C(=O)OCC
inactive: NCI-H23 lung 93.1% | NCI-H226 lung 93.4% | NCI-H322M lung 104% | NCI-H460 lung 106% | HOP-92 NSCLC 89.3% | NCI-H522 lung 104% | A549/ATCC NSCLC 104% | 786-0 renal 95.9% | COLO 205 colon 116%

O=C(Nc1ccccc1C(=O)N/N=C(\c1ccccc1)c1ccccn1)c1ccccc1
active: NCI-H460 lung -0.498% | NCI-H522 lung 0.831% | A549/ATCC NSCLC 9.7% | 786-0 renal 9.15% | COLO 205 colon 5.09%
inactive: NCI-H23 lung 24.9% | NCI-H226 lung 18.1% | NCI-H322M lung 29.1% | HOP-92 NSCLC 34.9%

CCOc1ccccc1NC(=O)c1cc2ccccc2cc1O
inactive: NCI-H23 lung 16.4% | NCI-H226 lung 71.8% | NCI-H322M lung 84.1% | NCI-H460 lung 26.9% | NCI-H522 lung 12.9% | A549/ATCC NSCLC 36.8% | 786-0 renal 70.7% | COLO 205 colon 111%
active: HOP-92 NSCLC 5.82%

N#CC1C(=O)c2ccccc2C1c1ccccc1 (stereo unspecified)
inactive: NCI-H23 lung 97.4% and 102% | NCI-H322M lung 105% and 96.7% | HOP-62 NSCLC 98.8% and 107% | NCI-H460 lung 114% and 105% | HOP-92 NSCLC 75.2% and 84.7% | NCI-H522 lung 96.4% and 99% | A549/ATCC NSCLC 102% | 786-0 renal 93.1% and 89.8% | COLO 205 colon 115%

COCCOc1cc2ncnc(N3CCN(S(=O)(=O)c4ccccc4Cl)CC3)c2cc1OCCOC
inactive: NCI-H23 lung 85.8% | NCI-H226 lung 95.5% | NCI-H322M lung 98.3% | NCI-H460 lung 103% | HOP-92 NSCLC 75.6% | NCI-H522 lung 65.8% | A549/ATCC NSCLC 86.7% | 786-0 renal 89.2% | COLO 205 colon 96.8%

CC/C(=C(/c1ccc(Cl)cc1)c1ccc(OCCN2CCOCC2)cc1)c1ccccc1
inactive: NCI-H23 lung 87.5% | NCI-H226 lung 108% | NCI-H322M lung 104% | NCI-H460 lung 96.1% | HOP-92 NSCLC 98.4% | NCI-H522 lung 88.6% | A549/ATCC NSCLC 89.9% | 786-0 renal 103% | COLO 205 colon 99.8%

CN1CCN(C(=O)OCc2nc3c(N4CCOCC4)nc(Cl)nc3n2C)CC1
active: NCI-H23 lung -1.07% | NCI-H226 lung -60.8% | NCI-H460 lung 6.7% | HOP-92 NSCLC -32% | NCI-H522 lung -38.8% | 786-0 renal -95.5% | COLO 205 colon -30.8%
inactive: NCI-H322M lung 53.7% | A549/ATCC NSCLC 25.1%

Cc1[nH]c(C(=O)Nc2nc3ccc(NC(=O)CCN)cc3s2)c(Cl)c1Cl
inactive: NCI-H23 lung 37.4% | NCI-H226 lung 86.7% | NCI-H322M lung 94% | NCI-H460 lung 42.6% | HOP-92 NSCLC 73.9% | NCI-H522 lung 85.5% | A549/ATCC NSCLC 95.8% | 786-0 renal 92.1% | COLO 205 colon 104%

COc1cc(-c2nn(-c3cccc(NC(=O)CCN4CCN(C)CC4)c3)cc2-c2ccncc2)ccc1Cl
active: NCI-H522 lung -6.1% | COLO 205 colon -31.6%
inactive: NCI-H23 lung 42.5% | NCI-H226 lung 67.7% | NCI-H322M lung 37.5% | NCI-H460 lung 14.9% | HOP-92 NSCLC 22.7% | A549/ATCC NSCLC 30.7% | 786-0 renal 12.2%
